Data from PubChem BioAssay AID687014 (The Scripps Research Institute Molecular Screening Center, 2013).
Hit rate of the full screen: of about 370,000 compounds, about 6,800 (1.8%) were called active. Shown is part of a subset that was picked to be rich in actives. Values without a mark were called inactive.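 How the source made its calls: active means activation above a cutoff set at the mean of all screened compounds plus 3 SD (cut at about 10% in these data); inactive means the rest.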

These compounds were tested on Nuclear hormone receptor DAF-12 (Heterodera glycines), GAL4 fusion (assay: H. glycines DAF-12 receptor agonists, primary screen, cell-based, luminescence, HEK293, GAL4 fusion, UAS-luciferase (AID 687014;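 further: 0% = DMSO wells and 100% = sodium butyrate wells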)). Conditions: HEK293 GAL4-hgDAF12 UAS-luciferase reporter, agonist luminescence; at 6.8 µM; active compounds read high; normalized to butyrate control.

SMILES | activation
O=C(OCc1cc(=O)n2ccsc2n1)C1(c2ccc(Cl)cc2)CC1 | -1.52%
Oc1oc(-c2ccccc2Br)nc1/C=N/c1ccccn1 | 10.8% (active)
CCC(C(=O)Nc1c(C)cccc1C)n1c(-c2cc(C)cs2)nc2ccccc21 (stereo unspecified) | 2.55%
COc1ccc(CNC(=O)COc2ccccc2C(=O)c2cnn(-c3ccccc3)c2)cc1OC | 13.4% (active)
COCCCNC(=O)C[C@H]1C[C@@]2(C(=O)OC)C(=C[C@H](C(C)(C)C)O[C@@H]2C)N(Cc2ccc(Cl)cc2Cl)C1=O | -0.78%
CC1=C(C(=O)N2CCOCC2)CC(CC(=O)NCCCN(C)C)C(=O)N1Cc1ccc(C(C)(C)C)cc1 (stereo unspecified) | 1.86%
O=C(NCC1CC1)c1onc(CSc2ccccc2)c1C(=O)NCC1CC1 | 1.09%
COC(=O)C(C(=O)OC)c1ccccc1NS(=O)(=O)c1cccc2ccccc12 | -2.1%
CN1OC[C@@H]2CN(C(=O)c3ccc(-c4ccccc4)cc3)[C@H](c3ccc(-c4cccc(F)c4)cc3)C[C@@H]21 | 2.92%
Cc1cccc(NC(=O)N(Cc2cc3cc(C)cc(C)c3[nH]c2=O)CC2COCCO2)c1 (stereo unspecified) | 11.3% (active)
C[C@H](O)[C@@H]1C(=O)N2CCc3c([nH]c4c(-c5ccc6c(c5)OCO6)cccc34)[C@@H]2C[C@@H]1N(C)C(=O)c1ccco1 | 2.82%
N#CC1=C(N)N(c2ccc(F)cc2)C(=O)C1 | -1.83%
CCN(c1ccccc1)S(=O)(=O)c1cc(C(=O)NCc2ccccn2)ccc1C | 0.44%
O=C(NCc1ccccc1)[C@H]1CCCN1C(=O)[C@H]1CCCN1C(=O)N1CCOCC1 | -0.79%
COC(=O)[C@]12C[C@H](CC(=O)NCCc3ccccc3OC)C(=O)N(Cc3ccco3)C1=C[C@H](C(C)C)O[C@@H]2C1CC1 | 1.21%
CCOC(=O)c1c(NC(C)=O)sc2c(O)c(Br)ccc12 | 1.29%
Cc1ccc(-c2csc(NCCc3nc4cc(Cl)c(Cl)cc4n3CCOCCO)n2)cc1 | 0.43%
CN1CCCCC(NC(=O)C(C)(C)C)C1=O (stereo unspecified) | -0.75%
CC(C)(C)c1ccc(/C=C/C(=O)Nc2ncccn2)cc1 | 16.6% (active)
COCCNC(=O)c1ccc(-n2c(SCc3cccnc3)nc3ccccc3c2=O)cc1 | -1.1%
CC(=O)c1sc(N/N=C/c2ccc(C(C)C)cc2)nc1C | 14.4% (active)
N=c1c2c3c(sc2nc2n1CCCCC2)CCCC3 | 2.26%
CC(=O)C1=C(C)N(Cc2ccccc2)C(=S)NC1c1cccc(Br)c1 (stereo unspecified) | -0.58%

SMILES | activation
CC(C)C(=O)Nc1oc(-c2ccccc2)cc1C#N | -0.28%
CC(C)c1ccc(/C=C2\NC(=O)NC2=O)cc1 | 1.14%
CNC(=O)C1CCN(S(=O)(=O)c2c(C)noc2/C=C/c2cccc(C)c2)CC1 | 1.09%
CCCNC(=O)C1CC(=O)N(c2ccc(OCC(=O)Nc3cccc(C)c3C)cc2)C1 (stereo unspecified) | 0.77%
O=C(NC1CCC1)c1ccc(C#CC2CC2)cn1 | 14.1% (active)
CN(CCO)c1ccc(/C=N/Nc2nncc3ccccc23)cc1 | 10.7% (active)
O=C(COC(=O)c1ccc(O)cc1O)NNC(=O)c1cccs1 | 0.57%
Cn1c(NCc2cccnc2)nc2cc(-c3ccc(F)cc3)sc2c1=O | 8.39%
Cn1ncc(Br)c1C(=O)NC1CCCC1 | 2.19%
CCCCNc1cccc2c1S(=O)(=O)N[C@@H](C)CO2 | 0.24%
CC(=O)Nc1ccc(N2C(=O)C3C4CC(=O)C(c5ccccc54)C3C2=O)cc1 (stereo unspecified) | -0.45%
CC1CCCCC1NC(=O)Cn1c(=O)cnc2ccccc21 (stereo unspecified) | -0.26%
CCSc1nsc(NC(=O)Nc2cccc(C(C)=O)c2)n1 | 8.65%
O=C1C2C3C=CC(C4CC34)C2C(=O)N1/N=C/c1ccc(-c2ccccc2[N+](=O)[O-])o1 (stereo unspecified) | -3.65%
O=S1(=O)c2ccc(N3CCN(Cc4ccccc4F)CC3)cc2Oc2ccccc2CN1Cc1cn(Cc2ccc(Cl)cc2)nn1 | 0.48%
O=Cc1cn(-c2ccccc2)nc1-c1ccccn1 | -0.68%
CN1CCN(c2ccc(NC(=O)c3ccccc3)cc2)CC1 | 10.5% (active)
c1ccc(-c2csc(N3CCc4ccccc4C3)n2)cc1 | 4.55%
CCCN(CCC)c1ccc(C(O)c2nnc(-c3ccccc3)o2)cc1 (stereo unspecified) | -0.77%
S=C(c1ccc(-c2ccccc2)o1)N1CCCCC1 | 19.9% (active)
C/C(=N\Nc1ccc(S(N)(=O)=O)cc1[N+](=O)[O-])c1cccs1 | -0.57%
COC(=O)C1=C(C)N(Cc2ccccc2C(F)(F)F)C(=NCc2ccc(OC)cc2)NC1c1cccc(C(F)(F)F)c1 (stereo unspecified) | -1.71%
c1cncc(CNc2ccnc(-c3ccc4c(c3)OCO4)n2)c1 | 8.09%

SMILES | activation
CCC1(C)COC(c2ccc(OC)c(OC)c2)OC1 (stereo unspecified) | -1.37%
CN(C)/C=C(\C#N)C(=O)c1cccnc1Oc1cccc(F)c1 | -0.67%
CS(=O)(=O)N(CC(=O)N1CCOCC1)c1ccc2c3c(cccc13)CC2 | 0.28%
COc1ccc(OC)c(CNC(=O)c2cc(=O)[nH]c3ccc(S(=O)(=O)N4CCCC4)cc23)c1 | 5.76%
C[C@H](C(=O)N(C)c1ccccc1)[C@@H](O)c1ccc2ccccc2c1 | -1.62%
CCCC[C@H](C(=O)N(CC)c1ccccc1)[C@@H](O)c1ccc2ccccc2c1 | -1.89%
O=C(NN1C(=O)C2C3C=CC(C4CC34)C2C1=O)c1ccc(Cl)cc1 (stereo unspecified) | 0.35%
Cc1cc(C(=O)CSc2nc(N)cc(=O)[nH]2)c(C)n1-c1cccc(F)c1 | -3.64%
CCOC(=O)[C@]12CCCC3=C1N(CCC3)C(=O)[C@@H](CC(=O)NCC13CC4CC(CC(C4)C1)C3)C2 | 0.11%
COc1ccc2cc(CCl)c(Cl)nc2c1 | 5.31%
O=C(NC1CCCC1)C1CSCCS(=O)(=O)N1Cc1ccccc1 (stereo unspecified) | 2.17%
Cn1cc([N+](=O)[O-])c(C(=O)Nc2ccc3c(c2)OCCO3)n1 | 5.47%
O=C(CSc1cccc[n+]1[O-])NCCCc1ccccc1 | 1.17%
Cc1cccc(CN2CCC(n3nccc3NC(=O)c3ccccc3C)CC2)n1 | -0.95%
CN[C@H]1C[C@H]2c3cc(N4CCOCC4)ccc3CCN2C[C@H]1[C@H](C)O | -0.47%
O=C(CN1CCCc2ccccc21)NCc1ccc(F)cc1 | 1.21%
Cn1c(-c2ccc(C(=O)c3ccccc3)s2)nc2ccccc21 | 13.5% (active)
CCCOc1ccc(C(=O)NCCc2ccccc2)cc1 | 18.9% (active)
Cc1ccc2nc(-c3cccnc3)c(NC3CCCC3)n2c1 | -2.27%
CN(C)c1ccc(C=C2C(=O)OC3(CCCC3)OC2=O)cc1 | 11.1% (active)
COc1ccc(-c2cc(-c3nnc(SCc4ccc([N+](=O)[O-])cc4)n3N)[nH]n2)cc1 | 3.72%
CSCCC(NC(=O)c1ccco1)C(=O)NCCc1ccc(F)cc1 (stereo unspecified) | 0.46%
Cn1c(N)c(C(=O)COC(=O)c2ccccc2NCc2ccco2)c(=O)n(C)c1=O | -0.34%

SMILES | activation
CC(C)=CCN1CCN(Cc2ccc(Oc3ncccn3)cc2)CC1CCO (stereo unspecified) | 3.6%
CN(C)c1ccnc2sc(C(=O)c3ccccc3)c(N)c12 | 21.3% (active)
Cc1csc(NC(=O)CSc2nc(=O)n(CCCN(C)C)c3c2CCC3)n1 | -0.31%
COc1ccc(NC(=O)Nc2ccc3nsnc3c2)cc1 | 15.7% (active)
COC(=O)[C@]12C[C@H](CC(=O)NCc3ccccc3)C(=O)N(CCC3=CCCCC3)C1=C[C@H](C(C)C)O[C@@H]2C1CC1 | 2%
Cc1ccc(NC(=O)c2oc(=O)c3ccccc3c2-c2ccccc2)c(C)c1 | 2.59%
N/C(=N\OC(=O)Cc1ccc([N+](=O)[O-])cc1)c1ccccn1 | 5.64%
Cc1ccc2nc(-c3ccc(Br)cc3)cn2c1 | -6.8%
COc1cccc(-c2nnc(N(C)C(=O)c3ccno3)s2)c1 | 3.08%
O=C(CNC(=O)c1ccc2ccccc2c1)Nc1ncccc1O | 4.2%
N#CCSc1nc2ccc(N3CCOCC3)cc2c(=O)n1CCc1ccccc1 | -1.34%
CCOC(=O)C1=C(C)c2ccccc2OC1C(=O)OCC (stereo unspecified) | 12.1% (active)
COc1ccc(Nc2ncc(F)c(N3CCOCC3)n2)cc1 | 18.6% (active)
CN(C)c1ccc(/C=C2\NC(=S)N(Cc3ccccc3)C2=O)cc1 | 2.67%
CCOC(=O)c1cn[nH]c1NC(=S)Nc1ccccc1 | 15.5% (active)
Cc1cccc(N2C(=O)SC(SC(=Nc3ccccc3)Nc3ccccc3)C2=O)c1 (stereo unspecified) | 12.4% (active)
S=c1[nH]nc(Nc2ccccc2)s1 | -0.56%
COc1ccccc1/C=N/N1CCN(Cc2ccccc2Cl)CC1 | 3.82%
O=C(Nc1cccc(Cl)c1)OC1CC2CC1[C@H]1CCCCN1[C@H]2Cc1ccccc1 (stereo partly specified) | -4.33%
O=C(NCCc1ccc(C(F)(F)F)cc1)c1ccc2c(c1)OCO2 | 0.07%
C/C(=C(\C#N)C(=O)NCCCN1CCOCC1)N(C)C | -0.63%
Cc1ccc(SCCC(=O)NC(C(C)C)C(C)C)cc1 | -2.93%
